Assay results reported in PubChem BioAssay.
Potency and affinity values are given separately. Activity calls are given as the source filed them. A call without a number means that no potency is given here. No rule for the calls is given here.

target: Plasmodium falciparum protein kinase 6 (PK6, PF3D7_1337100) (UniProt Q8IDW1); assay: PfPK6 kinase inhibitors, biochemical, TCAMS library (AID 1159586); details: recombinant PfPK6, Kinase-Glo ATP depletion luminescence
Sequence (Q8IDW1 1-305): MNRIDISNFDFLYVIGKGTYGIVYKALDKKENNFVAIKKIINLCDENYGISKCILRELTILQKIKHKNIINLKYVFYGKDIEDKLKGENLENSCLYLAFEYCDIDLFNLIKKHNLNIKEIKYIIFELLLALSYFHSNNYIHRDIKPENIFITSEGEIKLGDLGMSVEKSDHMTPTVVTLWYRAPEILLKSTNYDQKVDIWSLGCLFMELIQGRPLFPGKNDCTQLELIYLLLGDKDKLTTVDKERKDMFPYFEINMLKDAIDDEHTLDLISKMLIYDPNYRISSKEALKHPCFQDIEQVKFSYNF

SMILES	outcome
Cc1cc(F)ccc1N(c1nc(-c2cc(Cl)ccc2Cl)cs1)C1CCNC1 (stereo unspecified)	inactive
CCc1nc2nc(C)cc(Nc3ccc(F)c(Cl)c3)n2n1	inactive
CN(C)CCNC(=O)c1cc2c(-c3ccc(Cl)cc3)nn(C)c2s1	inactive
CC(=O)c1sc(NC(=O)Nc2ccc(C)cc2C)nc1C	inactive
CCC(=O)NC(c1ccco1)c1cc(Cl)c2cccnc2c1O (stereo unspecified)	inactive
CCNc1cc(C)nc(Nc2ccc(NC(=O)c3ccccc3Br)cc2)n1	inactive
CCN(CCS(C)(=O)=O)Cc1ccc(-c2ccc3ncnc(Nc4ccc(OCc5cccc(F)c5)c(Cl)c4)c3c2)o1	inactive
Cc1cccc(C)c1N1CCN(C2CCC(NC(=O)/C=C/c3ccccc3)CC2)CC1 (stereo unspecified)	inactive
COc1cc2c(cc1C(F)(F)F)N(C(=O)Nc1cc(Br)cc(-c3cccnc3)c1)CC2	inactive
CCOc1cc(Br)c(C(C)NC(=O)c2ccccc2)cc1OCC (stereo unspecified)	inactive
Cc1cnccc1/C=C/c1cccc(OCCCN2CCc3ccc(S(C)(=O)=O)cc3CC2)c1	inactive
Cn1nc(-c2cccc(CNC3CCc4ccccc43)c2)c2cnc(NC3CCCC3)nc21 (stereo unspecified)	inactive
O=C(N[C@@H](Cc1ccccc1)C(=O)NC1CCCCCC1)c1ccc(O)c(-c2ccc(Cl)c(Cl)c2)c1	inactive
CC(=O)N1CCN(c2ccc(NC(=O)c3oc(-c4ccccc4)nc3C(F)(F)F)cn2)CC1	inactive
Cc1cc(F)ccc1[C@H]1C[C@H](N2CCOCC2)CCN1C(=O)N(C)[C@@H](C)c1cc(C(F)(F)F)cc(C(F)(F)F)c1	inactive
CCNC(=O)Nc1cccc(-c2ccc(-c3nc4c(C)cccc4[nH]3)s2)c1	inactive
